Records with an inconclusive call do not appear. The source made the active and inactive calls. The call rests on the fitted dose curve.
Potency means the concentration at half of the fitted maximal effect.

The nature of the assay: Cell Viability - SK-N-SH (AID 435).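 Further: compound exposure lasted 40 h at 37 °C.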 The following applies: SK-N-SH neuroblastoma cell viability qHTS. An excerpt:
NIH Chemical Genomics Center [NCGC]
NIH Molecular Libraries Screening Centers Network [MLSCN]
National Institutes of Environmental Health Sciences [NIEHS]
National Toxicology Program [NTP]
We have developed a 1536-well cell-based assay for quantitative high throughput screening (qHTS) against a number of cell lines to determine in vitro cytotoxicity of small molecules. This particular assay uses the SK-N-SH cell line which is derived from human neuroblastoma.
NCGC Assay Protocol Summary:
The CellTiter-Glo luminescent cell viability assay (Promega) is a homogeneous method to measure the number of viable cells in culture. The end point readout of this assay is based on quantitation of intracellular ATP, an indicator of metabolic activity, using the luciferase reaction. Luciferase catalyzes the oxidation of beetle Luciferin to oxyluciferin and light in the presence of ATP. The luminescent signal is proportional to amount of ATP present.
Using the CellTiter-Glo luminescent cell viability assay, the amount of cellular ATP was measured in the SK-N-SH cell line with complete culture medium following compound treatment for 40 hours. The assay was performed in opaque white Kalypsys 1536-well plates. In the screen, tamoxifen and doxorubicin were used as positive controls. Library compounds were measured for their ability to cause acute toxicity in the cell line, as reflected by a decrease in intracellular ATP levels, in a concentration-dependent manner. Data were normalized to the controls for basal activity (DMSO only) and 100% inhibition (100 uM tamoxifen). AC50 values were determined from concentration-response data modeled with the standard Hill equation.
qHTS protocol fo CellTiter Glo SK-N-SH cellular assay
[Step] [Parameter] [Value] [Description]
1. Reagent; 5 uL; 1500 SK-N-SH cells/well
2. Time; 5 hr; 37 °C incubation
4. Controls; 23 nL; Tamoxifen 0.34 uM to 100 uM & Doxorubicin 0.02 nM to 100 uM
5. Time; 40 hr; 37 °C incubation
6. Reagent; 5 uL; CellTiter Glo reagent
7. Time; 20 min; Room Temperature
8. Detection; Luminescence; Viewlux plate reader
Keywords: cell viability, cytotoxicity, SK-N-SH cell line, luminescence, NTPHTS, NTPHTS_NCGC, NIEHS, EPA, DSSTox, MLSMR, MLSCN, NIH Roadmap, qHTS, NCGC
In general terms: In qHTS, concentration-response curves come from the screen itself.
With `CC(=O)/C=C/c1ccccc1`, the Potency is > 92 µM (inactive).
Next, `Oc1ccccc1Cl`: > 92 µM (inactive); `O=Cc1ccccc1`: > 92 µM (inactive); `COC1=CC(=O)OC(CCc2ccc3c(c2)OCO3)C1` (stereo unspecified): > 92 µM (inactive).
With `CCOc1cc(C=O)ccc1O` the figure was > 92 µM (inactive); with `CCOC(=O)c1ccccc1N`, > 92 µM (inactive).
On to `c1ccc(Nc2ccc3ccccc3c2)cc1`, for which the Potency was > 92 µM (inactive).
With `c1ccc2c(c1)-c1cccc3cccc-2c13` the figure was > 92 µM (inactive).
With `COC(=O)c1ccccc1C(=O)OC` the figure was > 92 µM (inactive); with `CC(C)COC(=O)c1ccccc1C(=O)OCC(C)C`, > 92 µM (inactive).
With `Cc1ccccc1O` the figure was > 92 µM (inactive).

The values are drawn from PubChem BioAssay (NCATS).
